Screens deposited in PubChem by Broad Institute.
Most compounds without a hit are left out; they make up all but 3.1% or so of the library.
MITF TRPM1 HTS – increases MITF-driven TRPM1 promoter luciferase signal; SK-MEL-5 TRPM1-promoter luciferase, 24 h; % of positive control, neutral wells = 0; activation, % at 12.5 µM; actives 0.75% (n = 300,000); AID 588334;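 active = mean activation of at least 80% with every replicate also reaching 80%; inconclusive = mean reaches 80% but some replicate falls short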;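 also: 0% = neutral control wells and 100% = parthenolide positive control wells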
esBAF inh – SWI/SNF esBAF complex inhibition; mouse ES cells, Bmi1-luciferase knock-in reporter, 24 h; 100% = twice the neutral-well signal; reporter increase, % at 12.5 µM; actives 2% (n = 350,000); in the data active = activation above about 40%; inconclusive = no clear call, values can overlap the other calls;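 also: 0% = median of the plate's neutral control wells and 100% = double that signal; a rise in the Bmi1 reporter signal indicates esBAF inhibition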
Wnt bcat act – activates Wnt/beta-catenin signaling in a reporter cell assay; activator, plate reader; activation, % at 9.35 µM; actives 1.2% (n = 300,000); in the data active = activation above about 30%, passing the limit was not always enough; inconclusive = no clear call, values can overlap the other calls;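 also: 0% = neutral control wells and 100% = positive control wells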
C2C12 statin – protects C2C12 myotubes from simvastatin toxicity | ATP luminescence, 48 h; scaled: DMSO 0, geranylgeraniol control 100 | rescue of ATP level, % at 7.49 µM | actives 0.78% (n = 330,000);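 active = mean ATP rescue above about 67%, or every replicate alone reaching that limit, limit read from the data, passing the limit was not always enough; inconclusive = no clear call, values can overlap the other calls; inactive = mean under the limit and some replicate under it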;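 also: myotubes were challenged with 10 µM simvastatin during compound exposure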
Rtt109 HAT inh – inhibitors of Candida albicans Rtt109/Vps75 histone acetyltransferase; Q5AAJ8; purified Rtt109/Vps75, ThioGlo CoA-SH fluorescence, 4 h; inhibition, % at 34.9 µM; actives 0.16% (n = 330,000); AID 540336;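 active = inhibition of at least 50% in every replicate; inconclusive = best replicate reaches 50% inhibition but some replicates fall short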
Target sequence (Q5AAJ8 whole entry, looked up): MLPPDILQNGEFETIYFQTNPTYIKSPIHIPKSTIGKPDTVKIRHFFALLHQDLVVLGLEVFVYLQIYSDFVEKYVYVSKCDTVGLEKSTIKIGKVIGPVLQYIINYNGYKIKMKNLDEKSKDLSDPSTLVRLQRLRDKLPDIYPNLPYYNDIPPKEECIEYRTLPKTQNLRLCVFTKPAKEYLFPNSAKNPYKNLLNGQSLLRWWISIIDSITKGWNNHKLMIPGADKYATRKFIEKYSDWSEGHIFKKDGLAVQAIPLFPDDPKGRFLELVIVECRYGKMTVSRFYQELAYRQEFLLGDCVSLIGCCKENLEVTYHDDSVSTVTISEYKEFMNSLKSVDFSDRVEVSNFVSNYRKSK
Numbers without * were called inactive; ? = inconclusive; nt = not tested or not shown.

SMILES | MITF TRPM1 HTS | esBAF inh | Wnt bcat act | C2C12 statin | Rtt109 HAT inh
C[C@@H]1CN([C@@H](C)CO)C(=O)c2cc(NC(=O)Nc3ccc(F)cc3)ccc2O[C@@H](C)CCCCO[C@@H]1CN(C)Cc1ccccc1 | nt | 2 | nt | nt | nt
Cc1c(C(=O)Nc2ccc3c(c2)OCO3)oc2ccccc12 | 42 | 50* | 27 | -17 | nt
CO[C@@H]1CN(C)C(=O)c2cc(NS(C)(=O)=O)ccc2OC[C@@H](C)N(C(=O)C2CCCCC2)C[C@@H]1C | nt | -1 | nt | 9 | nt
CC(C)C#Cc1cnc2c(c1)C(=O)N([C@H](C)CO)C[C@H](C)[C@H](CN(C)C(=O)C1CCC1)O2 | nt | -5 | nt | 22 | nt
O=C(CCSc1ccc(Cl)cc1)N1CCN(c2ncccn2)CC1 | 37 | 42* | nt | 14 | 11
CC(=O)c1ccc(NC(=S)Nc2cccc3cnccc23)cc1 | 13 | nt | 12 | nt | 2
Cc1noc(NS(=O)(=O)c2ccc(N/C=C/C(=O)c3cccnc3)cc2)c1C | -5 | 4 | nt | 3 | 73*
Cc1ccc(N=Cc2sc(O)c3ccccc23)cc1 | nt | 94* | 84* | -3 | 0
CC(C)OC(=O)c1cccc(C(=O)O)n1 | 17 | nt | -1 | nt | 8
COc1cccc(S(=O)(=O)N[C@@H]2CC[C@@H](CCNC(=O)Cc3ccncc3)O[C@@H]2CO)c1 | nt | -4 | nt | -6 | nt
Cc1cc(C)c(NN=c2c(=O)c3ccccc3c2=O)c(C)c1 | 116* | 30 | 21 | -13 | 6
Cc1ccc(C2NC(=O)c3c(sc(C)c3C)N2)c(O)c1 (configuration not stated) | 25 | 98* | 8 | 6 | nt
CCn1ncc(Br)c1C(=O)Nc1cc(C(=O)OC)ccc1C(=O)OC | 19 | 28 | nt | 123* | -5
CCc1ccc(NC(=O)c2cc(Br)ccc2Br)cc1 | nt | nt | 0 | nt | nt
Cc1ccc(C(=O)OCC(=O)c2ccccc2)cc1 | 64 | 8 | 36* | 5 | 6
Clc1ccccc1Nc1nc(-c2cccnc2)cs1 | 66 | 29 | 55* | -45 | -1
O=C1C2C3C=CC(CC3)C2C(=O)N1/N=C/c1c[nH]c2ccccc12 (configuration not stated) | 50 | 61* | 1 | 4 | -8
CC(O)(c1ccccc1)c1nc(-c2cccc(C(F)(F)F)c2)cs1 (configuration not stated) | nt | -11 | 4 | -9 | nt
COc1ccc(NC(=O)c2cc(-c3cccs3)on2)cc1OC | 32 | 10 | nt | 24 | 15
O=[N+]([O-])c1cc(/C=N/N2CCN(c3ccccc3)CC2)ccc1Cl | 64 | nt | 0 | nt | 1
CCCN(C)C[C@@H]1Oc2ncc(-c3cccc(C#N)c3)cc2C(=O)N([C@H](C)CO)C[C@H]1C | nt | 1 | nt | 5 | nt
CCC(=O)N1C[C@H](C)[C@H](OC)CN(C)C(=O)c2cc(NC(=O)c3cc(C)on3)ccc2OC[C@@H]1C | nt | -2 | nt | 14 | nt
Cc1ccc(/C=N/c2sc3c(c2C#N)CCC3)s1 | 92* | 29 | 5 | 120* | 2
Brc1ccc(-c2csc(NNC3=NCCCCC3)n2)cc1 | -3 | 21 | nt | -2 | 6
O=C(Nc1ccc2[nH]ncc2c1)c1cccc(F)c1 | nt | 24 | -3 | -1 | -2
SMILES | MITF TRPM1 HTS | esBAF inh | Wnt bcat act | C2C12 statin | Rtt109 HAT inh
COc1cc(Cl)ccc1OCc1cc(C(=O)N2CCCCCC2)no1 | 22 | 45* | 1 | -2 | -21
CO[C@H]1CN(C)C(=O)c2ccc(NC(=O)c3ccc(F)cc3)cc2OC[C@@H](C)N(C(=O)CN(C)C)C[C@H]1C | nt | -4 | nt | 7 | nt
O=[N+]([O-])c1ccccc1NCCOc1ccccc1 | 65 | nt | 67* | nt | 7
CC(=O)c1nn(-c2cccc(Br)c2)cc1C(=O)c1ccc(Br)cc1 | nt | -2 | 2 | -17 | -8
C[C@@H]1CN([C@@H](C)CO)C(=O)c2cc(NS(=O)(=O)c3ccccc3)ccc2O[C@@H](C)CCCCO[C@H]1CN(C)C(=O)Nc1cccc2ccccc12 | nt | -3 | nt | nt | nt
CCC(=O)Nc1ccc2c(c1)OC[C@H](C)N(C(=O)Cc1ccccn1)C[C@H](C)[C@@H](OC)CN(C)C2=O | nt | 1 | nt | 17 | nt
Cc1noc(C)c1S(=O)(=O)Nc1ccc2c(c1)C(=O)N([C@@H](C)CO)C[C@H](C)[C@H](CN(C)Cc1ccc3c(c1)OCO3)O2 | nt | 3 | nt | 76* | nt
Cc1cc(C)n(CCC(=O)N/N=C/c2ccc(Br)c([N+](=O)[O-])c2)n1 | -6 | 3 | 36* | -7 | -2
Cc1ccc(NC(=S)NC(=O)c2cccs2)cc1F | 93* | 81* | 3 | -24 | 0
COc1ccc(C(=O)Nc2ccc3ccccc3n2)cc1OC | 53 | 70* | 22 | -13 | 3
CCOC(=O)c1nn(-c2ccc(Br)cc2)cc1C(=O)c1cccc2ccccc12 | 73 | 78* | nt | 4 | 0
COc1ccc2nc(N3C(=O)CNC3=S)sc2c1 | nt | nt | 54* | nt | -4
COc1ccc(NS(=O)(=O)c2ccc(SC)cc2)cc1 | 4 | 0 | -1 | 7 | nt
CCN(CC)c1ccc(C=NNc2ccc([N+](=O)[O-])cn2)cc1 | 44 | nt | 48* | -40 | -6
CCOC(=O)c1c(CSC(=N)N)n(C)c2cc(Br)c(OC(C)=O)cc12 | nt | nt | -1 | nt | 85*
COc1ccc(C(=O)CCS(=O)(=O)c2ccc(C)cc2)cc1 | 0 | -1 | 2 | -3 | -3
CCCn1cnc2cc(NCc3cccc(OC)c3O)ccc21 | 47 | 56* | nt | 5 | 3
Clc1ccc(-c2cn3c(n2)SCC3)cc1 | 80 | 56* | 47* | -1 | -2
C[C@H]1CCCCO[C@H](CN(C)Cc2ccc3c(c2)OCO3)[C@@H](C)CN([C@@H](C)CO)C(=O)c2cc(NC(=O)c3ccncc3)ccc2O1 | nt | -13 | nt | nt | nt
CO[C@@H]1CN(C)C(=O)c2ccc(NC(=O)C3CCCCC3)cc2OC[C@@H](C)N(C)C[C@@H]1C | nt | 6 | nt | -14 | nt
CCC(=O)N(C)C[C@@H]1Oc2cc(-c3cccc(OC)c3)ccc2S(=O)(=O)N([C@@H](C)CO)C[C@@H]1C | nt | 0 | nt | -5 | nt
C[C@@H]1CN([C@@H](C)CO)C(=O)c2cc(NC(=O)Cc3ccccc3)ccc2O[C@@H](C)CCCCO[C@H]1CN(C)S(=O)(=O)c1ccccc1 | nt | 0 | nt | nt | nt
CCC(=O)N(C)C[C@@H]1Oc2cc(C#CC3CC3)ccc2S(=O)(=O)N([C@@H](C)CO)C[C@H]1C | nt | -4 | nt | 16 | nt
Cc1ccc(N/N=C2\CS(=O)(=O)N(C)c3ccsc32)cc1 | 9 | 59* | 8 | 0 | 1
